IDE inh: human IDE inhibitors in live cells, primary screen, fluorescence polarization, HEK cells, FAbetaB substrate; inhibition, % at 5.59 µM; Insulin-degrading enzyme (Homo sapiens), P14735; FAbetaB cleavage; 320,000 tested, 0.41% active; AID 434962, 2010;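 active = percent inhibition above the average of all tested compounds plus 3 SD, set per screening campaign, cut at about 16% in these data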;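 also: IDE supplied by intact live HEK cells; FP after avidin binding of uncleaved biotin substrate so inhibition keeps polarization high; 0% = DMSO wells and 100% = 60 µM reference IDE inhibitor Ii1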
PKA-R2B act: activators of PKA-R2B holoenzyme, primary screen, biochemical, fluorescence polarization, Cy5-IP20, human. activation, % at 11.4 µM. 340,000 tested, 0.079% active. PKA-R2B holoenzyme dissociation; R2B truncated from residue 108, S112A mutant; 0% DMSO only, 100% 113 µM cGMP. AID 504700, 2011;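 active = activation above a cutoff set at the mean over all compounds plus 3 SD, cut at about 18% in these data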;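 also: higher means more holoenzyme dissociation and a rise in polarization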
PKA-R1A activ: activators of PKA-R1A holoenzyme, primary screen, biochemical, fluorescence polarization, Cy5-IP20, bovine R1A, mouse PKAc; 340,000 tested, 0.083% active; activation, % at 11.4 µM; cAMP-dependent protein kinase type I-alpha regulatory subunit (Bos taurus) + …; AID 504707, 2011; PKA-R1A dissociation; scaled: DMSO 0%, 113 µM cGMP 100%;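 active = percent activation above the mean of all tested compounds plus 3 SD, cut at about 19% in these data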;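 also: higher means more PKAc released from R1A so a rise in polarization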
Rin1 Abl inh: inhibitors of Rin1-Abl protein binding, primary screen, biochemical, TR-FRET; Tyrosine-protein kinase ABL1 (Homo sapiens) + Ras and Rab interactor 1 (Homo sapiens), …; inhibition, % at 7.35 µM; 360,000 tested, 0.4% active; in the data active = inhibition above about 5%, passing the limit was not always enough
IDE act: human IDE activators in live cells, primary screen, fluorescence polarization, HEK cells, FAbeta-B substrate. 340,000 tested, 0.073% active. FAbeta-B cleavage; 0% vehicle, 100% cell-free pure enzyme wells. activation, % at 5.96 µM. AID 493087, 2011. Insulin-degrading enzyme (Homo sapiens), P14735;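 active = activation above the mean of all tested compounds plus 3 SD, set per screening campaign, cut at about 17% in these data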
eLon inh: inhibitors of E. coli Lon protease, primary screen, biochemical, fluorescence polarization. AID 602123, 2011. inhibition, % at 7.94 µM. 360,000 tested, 0.42% active. P0A9M0. purified E. coli Lon protease; in the data active = inhibition above about 13%, passing the limit was not always enough;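 also: 0% = enzyme with probe and DMSO and 100% = no enzyme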
Target sequence (P0A9M0 whole entry, looked up): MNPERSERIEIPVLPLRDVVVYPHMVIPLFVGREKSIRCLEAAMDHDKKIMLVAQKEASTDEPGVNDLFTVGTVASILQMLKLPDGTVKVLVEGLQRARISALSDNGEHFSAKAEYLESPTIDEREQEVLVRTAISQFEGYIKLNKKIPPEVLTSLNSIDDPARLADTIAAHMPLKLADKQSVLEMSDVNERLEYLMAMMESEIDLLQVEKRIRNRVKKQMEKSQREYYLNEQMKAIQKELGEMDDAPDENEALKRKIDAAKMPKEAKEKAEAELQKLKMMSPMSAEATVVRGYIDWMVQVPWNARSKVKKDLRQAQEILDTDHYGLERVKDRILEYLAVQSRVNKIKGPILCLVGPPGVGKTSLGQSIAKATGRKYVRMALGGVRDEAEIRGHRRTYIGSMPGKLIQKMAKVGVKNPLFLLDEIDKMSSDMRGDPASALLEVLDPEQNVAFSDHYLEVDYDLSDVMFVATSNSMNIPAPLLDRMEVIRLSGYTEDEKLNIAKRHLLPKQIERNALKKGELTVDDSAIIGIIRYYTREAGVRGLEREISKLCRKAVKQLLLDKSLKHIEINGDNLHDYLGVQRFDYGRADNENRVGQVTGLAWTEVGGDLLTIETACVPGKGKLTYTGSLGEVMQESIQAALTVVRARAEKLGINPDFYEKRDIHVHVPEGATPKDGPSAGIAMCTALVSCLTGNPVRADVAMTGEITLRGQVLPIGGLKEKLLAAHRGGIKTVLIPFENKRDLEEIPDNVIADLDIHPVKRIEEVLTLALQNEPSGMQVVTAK
E coli Lon conf: E. coli Lon protease inhibitor retest, confirmation, biochemical, fluorescence polarization | inhibition, % at 7.94 µM | AID 602230, 2012 | shares compounds with eLon inh | 1,400 tested, 31% active | purified E. coli Lon; in the data active = inhibition above about 16%;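 also: 0% = enzyme with probe and DMSO and 100% = no enzyme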
Numbers without * were called inactive; · = no result shown. Rows were chosen to be rich in hits. Some 1.3% of all compounds tested hit in one or more screens of this group.

SMILES	IDE inh	PKA-R2B act	PKA-R1A activ	Rin1 Abl inh	IDE act	eLon inh	E coli Lon conf
O=[N+]([O-])c1ccc(Nc2nc(N3CCOCC3)nc(N3CCOCC3)n2)cc1	2	4	1	2	5	17*	-2
C=CCn1c(SCC(=O)N2CCOCC2)nc2sc(CC)cc2c1=O	7	4	-4	1	-7	-8	·
F[B-](F)(F)c1cc2ccccc2s1	·	-2	0	-1	-2	31*	44*
CCOC(=O)/C=c1\s/c(=C\c2ccc(C)cc2)c(=O)n1CC(=O)NCc1ccco1	-6	2	-3	-2	-5	24*	-2
Cc1ccc(NC(=O)CSc2nnc(CSc3nc(C)cc(C)n3)n2Cc2ccco2)c(C)c1	3	-3	-6	0	-1	1	·
N#Cc1c(NCCCO)nc(-c2ccccc2)c2c1CCCC2	11	-6	-2	-2	-6	14*	-3
Cc1ccc2cc(NC(=O)c3ccccc3)ccc2n1	0	-7	-1	-1	2	1	·
COc1ccc(C)cc1-n1c(SCC(=O)NC2CC2)nc2ccccc2c1=O	4	-2	1	0	1	-5	·
Nc1cc2nc[nH]c2cc1N	·	-18	-9	-3	0	18*	0
COc1cccc(N2CCN(S(=O)(=O)c3ccc4nc(-c5ccccc5)[nH]c4c3)CC2)c1	3	4	-11	4	2	-10	·
Cc1ccc(O)c(C(=O)c2cc(C#N)c(=O)n(-c3c(C)n(C)n(-c4ccccc4)c3=O)c2)c1	7	8	8	3	-10	-46	·
COc1ccc(N2CCCC2)c(NC(=O)c2ccc([N+](=O)[O-])o2)c1	-1	-11	-13	0	3	41*	-10
COC(=O)c1cccc(N2CCCC2=O)c1	2	-2	-1	-2	5	5	·
CCN(CC(=O)NCc1ccc(F)cc1)CC(=O)Nc1cc(S(=O)(=O)N(C)C)ccc1C	2	-15	-13	4	9	-3	·
CCN(C(=O)COC(=O)C12CC3CC(CC(NC(C)=O)(C3)C1)C2)C1CCCCC1	·	-3	-4	0	0	-1	·
CCCC(C)NC(=O)CN(Cc1ccco1)S(=O)(=O)c1ccccc1 (stereo unspecified)	0	-9	-8	-3	1	1	·
C#CCOCCOCCOCCNc1nc(N2CCN(C(=O)CCCCCCCCCCNC(=O)[C@@H](CCSC)n3cc(CCO)nn3)CC2)nc(N2CCN(C(=O)CCCCCCCCCCNC(=O)[C@H]([C@@H](C)CC)n3cc(CCCCCN)nn3)CC2)n1	-7	·	·	·	·	·	·
N#CC(C#N)=C1C=C2C=C(N3CCCCCC3)CCC2CC1 (stereo unspecified)	·	-4	4	-57	47*	151*	-95
CCn1c(SCC(=O)Nc2ccc(N3CCOCC3)cc2)nnc1-c1ccco1	-4	1	2	0	-2	27*	2
Cc1cc(C(=O)COC(=O)c2cccc(O)c2)c(C)n1C1CC1	2	-11	-6	1	5	28*	-34
CCCCC1=CC2=C(c3ccco3)C(=O)C(C)(OC(=O)c3ccc(OC)cc3)C(=O)C2=CN1C1CC1 (stereo unspecified)	0	2	-5	-8	6	56*	8
CCC(c1nnc(SCC(=O)N2CC3(C)CC2CC(C)(C)C3)o1)N(C)C (stereo unspecified)	3	-2	8	-2	7	-2	·
O=C(COC(=O)c1cc2ccccc2cc1O)NC1CCCCC1	-4	-1	3	0	1	26*	-25
O=[N+]([O-])c1cnc(N2CCCCC2)c([N+](=O)[O-])c1	4	-9	5	3	1	55*	-11

Bioassay records deposited in PubChem by The Scripps Research Institute Molecular Screening Center.
